Results published in PubChem BioAssay (NCATS).
Records with an inconclusive call do not appear. Active and inactive are the calls of the source. Unless noted, calls come from the whole dose curve; as a rule, active = well fitted curve in the direction sought with a large enough effect; inconclusive = small, poorly fitted or top-dose-only effect, or another doubt; inactive = no such curve, though single readings can be large; an effect the other way counts as inactive or inconclusive.

Assays:
[1] = biological target: ATP-dependent 6-phosphofructokinase (Trypanosoma brucei brucei) (UniProt O15648); test: qHTS Assay to Find Inhibitors of T. brucei phosphofructokinase: hit validation (AID 492961);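 note: luminescence reports ADP formed as PFK phosphorylates fructose-6-phosphate with ATP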; details: T. brucei PFK, ADP-Glo luminescence; series mostly up to 51.4 µM
ATP-dependent 6-phosphofructokinase (Trypanosoma brucei brucei), sequence (O15648 whole entry, looked up): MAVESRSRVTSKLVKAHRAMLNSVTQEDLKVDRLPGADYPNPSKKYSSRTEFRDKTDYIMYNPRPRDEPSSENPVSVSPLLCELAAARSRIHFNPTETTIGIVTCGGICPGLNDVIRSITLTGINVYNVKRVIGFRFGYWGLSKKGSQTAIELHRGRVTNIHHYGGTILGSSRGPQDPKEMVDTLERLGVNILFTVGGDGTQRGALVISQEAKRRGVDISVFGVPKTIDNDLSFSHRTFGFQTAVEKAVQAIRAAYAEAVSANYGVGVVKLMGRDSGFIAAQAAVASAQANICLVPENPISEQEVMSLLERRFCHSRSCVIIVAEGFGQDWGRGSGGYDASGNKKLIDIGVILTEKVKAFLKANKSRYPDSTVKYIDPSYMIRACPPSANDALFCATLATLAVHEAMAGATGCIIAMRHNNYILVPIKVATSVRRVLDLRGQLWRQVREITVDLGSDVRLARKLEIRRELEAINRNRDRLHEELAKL
In short: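 Reaction: 0.1 M triethanolamine pH 8.0, 5 mM MgCl2, F6P 0.5 mM, ATP 0.1 mM, PFK 1.25 nM, 45 min RT. Read-out: ADP-Glo luminescence. Analysis: concentration-response fits, classed by r2 and efficacy.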

[2] = Quantitative high throughput screen for delayed death inhibitors of the malarial parasite plastid, 96 hour incubation (AID 488745); details: Plasmodium falciparum growth; series mostly up to 28.7 µM;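 note: luciferase-expressing P. falciparum in erythrocytes at 2% hematocrit and 0.1% parasitemia; nearly all actives have a fitted effect of over 70% in size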
In short: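 Growth of reporter-bearing P. falciparum in red cells is measured after 96 h with compound, covering two erythrocytic cycles. Luminescence from the integrated luciferase serves as the growth signal.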

[3] = Quantitative high throughput screen for delayed death inhibitors of the malarial parasite plastid, 48 hour incubation (AID 488752); details: Plasmodium falciparum growth; series mostly up to 28.7 µM; note: nearly all actives have a fitted effect of over 65% in size
In short: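 One parasite generation (48 h, 37 C, 5% CO2) of luciferase-reporter P. falciparum in erythrocytes is run with test compound; decreased luminescence indicates inhibited growth.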

[4] = biological target: M-phase phosphoprotein 8 (Homo sapiens) (UniProt Q99549); test: qHTS Validation Assay for Inhibitors for MPP8 Chromodomain Interactions with Methylated Histone Tails (AID 488949); details: AlphaScreen MPP8 binding to H3K9me3 peptide; series mostly up to 57.1 µM;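 note: 50 nM MPP8 with 50 nM peptide preformed then compounds added for 30 min; AlphaScreen signal from MPP8 chromodomain bound to biotinylated H3K9me3 peptide; top concentration of the series differs between compounds; nearly all actives have a fitted effect of over 55% in size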
M-phase phosphoprotein 8 (Homo sapiens), sequence (Q99549 whole entry, looked up): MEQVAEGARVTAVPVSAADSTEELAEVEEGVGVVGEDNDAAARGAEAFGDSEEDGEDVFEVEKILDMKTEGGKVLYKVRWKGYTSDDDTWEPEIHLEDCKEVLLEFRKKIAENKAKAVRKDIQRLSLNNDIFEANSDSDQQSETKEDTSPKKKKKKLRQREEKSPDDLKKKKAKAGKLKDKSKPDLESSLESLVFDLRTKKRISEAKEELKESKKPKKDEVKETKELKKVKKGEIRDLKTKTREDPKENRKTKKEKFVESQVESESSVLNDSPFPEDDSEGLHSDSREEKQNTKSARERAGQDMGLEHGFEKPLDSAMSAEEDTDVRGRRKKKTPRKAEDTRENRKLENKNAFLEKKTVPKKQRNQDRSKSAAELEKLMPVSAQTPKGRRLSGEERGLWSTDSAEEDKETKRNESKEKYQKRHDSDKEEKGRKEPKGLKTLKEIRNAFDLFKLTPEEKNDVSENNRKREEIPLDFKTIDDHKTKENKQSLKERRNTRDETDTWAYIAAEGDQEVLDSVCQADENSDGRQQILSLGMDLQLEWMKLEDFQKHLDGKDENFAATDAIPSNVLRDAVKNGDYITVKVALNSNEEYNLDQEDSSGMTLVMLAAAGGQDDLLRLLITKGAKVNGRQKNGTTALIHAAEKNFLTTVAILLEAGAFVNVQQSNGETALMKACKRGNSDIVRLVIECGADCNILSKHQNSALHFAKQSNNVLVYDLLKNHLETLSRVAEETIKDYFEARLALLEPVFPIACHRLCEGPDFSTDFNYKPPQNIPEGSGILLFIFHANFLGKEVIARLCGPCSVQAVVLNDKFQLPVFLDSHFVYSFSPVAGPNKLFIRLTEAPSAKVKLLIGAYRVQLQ
In short: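 50 nM MPP8 + 50 nM b-H3K9me3 peptide, PBS pH 7.4/0.01% Tween-20, 30 min RT; + cpd 30 min RT; + AlphaScreen donor/Ni-chelate acceptor beads 10 ug/mL final, 30 min dark; luminescence read.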

[5] = biological target: Transient receptor potential cation channel subfamily V member 1 (Homo sapiens) (UniProt Q8NER1); test: HTS Assay for Compounds that Act as Enhancers of the Vanilloid Receptor 1 (AID 488979); details: TRPV1-expressing cells, enhancer of channel activity, stimulated with capsaicin at EC20; series mostly up to 41.7 µM
In short: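 TRPV1-expressing cells loaded with Fluo-8 calcium dye; compounds added and calcium influx read kinetically for 3 min (agonist phase), then capsaicin at EC20 added and read 2 min more for enhancement. Fluorescence ex 480/em 520 nm.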

[6] = biological target: Thyrotropin receptor (Homo sapiens) (UniProt P16473); test: qHTS Assay for Antagonists of the Thyroid Stimulating Hormone Receptor (AID 488980); details: TSHR-expressing cells, cAMP antagonist read-out; series mostly up to 57.5 µM
In short: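 Readout is cAMP by HTRF competition between cellular cAMP and cAMP-d2 for a cryptate-labelled antibody. Antagonism was assessed in TSHR-transfected HEK293 cells stimulated with 4 nM TSH (EC80, final) in the presence of RO 20-1724.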

[7] = biological target: Galactokinase (Homo sapiens) (UniProt P51570); test: qHTS Validation Assay for Inhibitors of Human Galactokinase (GALK) (AID 493189); details: purified human GALK enzyme activity, qHTS 7-point titration; series mostly up to 57.5 µM
In short: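 5 nM GALK / 100 uM galactose / 35 uM ATP, 20 mM HEPES pH8.0, 5 mM MgCl2, 60 mM NaCl, 1 mM DTT, 0.01% BSA (final). RT 1 h; Kinase-Glo Plus luminescence.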

[8] = biological target: ATP-dependent 6-phosphofructokinase (Trypanosoma brucei brucei) (UniProt O15648); test: qHTS Validation Assay to Find Inhibitors of T. brucei phosphofructokinase (AID 485368); details: T. brucei PFK enzyme assay, qHTS 7-point titration; series mostly up to 57.5 µM
In short: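 Enzyme reaction in triethanolamine buffer pH 8.0 with 5 mM MgCl2, 0.01% Tween20 and 0.1% BSA; PFK 1.25 nM, F6P 0.5 mM, ATP 0.1 mM, 45 min RT. ADP quantified by ADP-Glo.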

[9] = biological target: Thioredoxin reductase 1, cytoplasmic (Rattus norvegicus) (UniProt O89049); test: qHTS Assay for Substrates of Mammalian Selenoprotein Thioredoxin Reductase 1 (TrxR1) (AID 488772); details: purified TrxR1, NADPH consumption substrate assay; series mostly up to 57.1 µM;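 note: NADPH fluorescence in the first read after selenite addition and not the 8 min delta; a drop in NADPH fluorescence below the no-compound background marks a TrxR1 substrate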
Thioredoxin reductase 1, cytoplasmic (Rattus norvegicus), sequence (O89049 whole entry, looked up): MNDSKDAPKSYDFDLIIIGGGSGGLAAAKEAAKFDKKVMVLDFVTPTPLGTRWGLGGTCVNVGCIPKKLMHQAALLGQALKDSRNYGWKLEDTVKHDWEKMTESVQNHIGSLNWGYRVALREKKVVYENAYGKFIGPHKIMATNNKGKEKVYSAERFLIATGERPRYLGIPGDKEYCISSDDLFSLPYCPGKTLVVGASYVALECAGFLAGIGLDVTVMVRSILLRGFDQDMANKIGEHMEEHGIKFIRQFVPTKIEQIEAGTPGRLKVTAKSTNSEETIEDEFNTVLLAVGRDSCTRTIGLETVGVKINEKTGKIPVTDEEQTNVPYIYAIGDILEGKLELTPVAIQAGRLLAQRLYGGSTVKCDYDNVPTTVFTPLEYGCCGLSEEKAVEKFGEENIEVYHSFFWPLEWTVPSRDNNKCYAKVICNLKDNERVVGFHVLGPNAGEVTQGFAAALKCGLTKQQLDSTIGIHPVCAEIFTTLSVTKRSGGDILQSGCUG
In short: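 Quantitative HTS in Tris-HCl buffer at pH 7.5 with EDTA and Tween-20, using rat TrxR1, 400 uM NADPH and 400 uM selenite (final). A fall in initial NADPH fluorescence relative to background marked substrate behaviour.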

[10] = biological target: Thioredoxin reductase 1, cytoplasmic (Rattus norvegicus) (UniProt O89049); test: qHTS Assay for Inhibitors of Mammalian Selenoprotein Thioredoxin Reductase 1 (TrxR1) (AID 488773); details: purified TrxR1 enzyme activity; series mostly up to 57.1 µM;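 note: drop in NADPH fluorescence over an 8 min run after selenite addition; nearly all actives have a fitted effect of over 40% in size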
In short: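 Steps: enzyme (90 nM) plus NADPH (400 uM final), 5 min at ~22 deg C; compound added, 15 min; selenite (400 uM final) added; fluorescence followed for 8 min. Concentration-response curves derived from the normalized delta values.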

[11] = biological target: Flap endonuclease 1 (Homo sapiens) (UniProt P39748); test: qHTS Validation Assay for the Inhibitors of Human Flap endonuclease 1 (FEN1) (AID 488816); details: FEN1 nuclease activity, fluorogenic DNA substrate; series mostly up to 57.1 µM
Flap endonuclease 1 (Homo sapiens), sequence (P39748 whole entry, looked up): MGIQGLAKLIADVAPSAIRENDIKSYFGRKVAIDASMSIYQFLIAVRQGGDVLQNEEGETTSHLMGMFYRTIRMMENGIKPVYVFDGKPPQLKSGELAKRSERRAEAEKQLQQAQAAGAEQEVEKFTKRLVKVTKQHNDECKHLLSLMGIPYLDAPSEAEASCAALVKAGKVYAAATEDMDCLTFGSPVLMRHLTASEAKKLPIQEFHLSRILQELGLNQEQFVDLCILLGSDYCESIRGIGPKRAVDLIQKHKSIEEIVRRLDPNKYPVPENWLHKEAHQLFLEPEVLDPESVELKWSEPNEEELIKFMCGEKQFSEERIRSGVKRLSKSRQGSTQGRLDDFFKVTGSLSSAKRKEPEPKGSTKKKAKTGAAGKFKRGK
In short: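 FEN1, dispensed as a 10 nM reagent, was preincubated with pin-transferred compounds for 15 min at room temperature before substrate was added (50 nM final). Plates were read at 0 and 15 min, and a four-parameter Hill equation was fitted to the concentration-response data.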

[12] = biological target: Chromobox protein homolog 1 (Homo sapiens) (UniProt P83916); test: qHTS Validation Assay for Inhibitors of HP1-beta Chromodomain Interactions with Methylated Histone Tails (AID 488953); details: HP1-beta chromodomain / methylated histone peptide binding assay; series mostly up to 114 µM;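 note: loss of AlphaScreen luminescence from HP1-beta binding biotinylated H3K9me3 peptide; nearly all actives have a fitted effect of over 50% in size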
In short: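 Measured as loss of AlphaScreen luminescence from streptavidin donor and nickel acceptor beads (10 ug/mL final) bridging HP1-beta and biotin-H3(1-18)K9me3, each 50 nM. Compounds met the preassembled complex for 30 min at RT.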

[13] = biological target: Methanococcus maripaludis chaperonin (MmCpn) (UniProt Q6LX38); test: High-Throughput Screening for Modulators of Cytosolic Chaperonin Activity: MmCpn Primary Screen (AID 488978); details: Purified MmCpn ATPase activity, ADP HTRF detection, 10 min; series mostly up to 76.9 µM;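 note: 50 nM MmCpn enzyme hydrolysing 30 µM ATP at 37 °C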
Methanococcus maripaludis chaperonin (MmCpn), sequence (Q6LX38 1-543): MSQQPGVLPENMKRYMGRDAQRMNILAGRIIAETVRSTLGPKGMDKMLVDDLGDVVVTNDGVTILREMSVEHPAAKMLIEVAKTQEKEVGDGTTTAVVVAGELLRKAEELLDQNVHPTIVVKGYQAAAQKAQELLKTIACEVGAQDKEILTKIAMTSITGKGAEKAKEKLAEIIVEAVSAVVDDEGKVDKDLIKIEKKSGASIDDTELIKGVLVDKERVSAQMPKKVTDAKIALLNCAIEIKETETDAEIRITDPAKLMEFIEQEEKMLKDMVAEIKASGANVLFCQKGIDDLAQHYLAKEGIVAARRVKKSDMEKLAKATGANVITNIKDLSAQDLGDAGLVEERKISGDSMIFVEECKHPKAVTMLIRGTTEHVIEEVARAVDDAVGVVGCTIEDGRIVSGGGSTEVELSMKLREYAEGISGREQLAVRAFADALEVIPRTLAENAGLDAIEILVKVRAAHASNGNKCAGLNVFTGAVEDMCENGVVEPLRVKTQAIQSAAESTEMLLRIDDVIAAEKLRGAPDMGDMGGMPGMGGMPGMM
In short: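 Steps: chaperonin 50 nM final; add compound, 5 min RT; start with ATP, 30 uM final; hold 10 min at 37C; add ADP Transcreener HTRF reagent, 5 min; read ex 320, em 590 and 665 nm.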

[14] = biological target: D(1A) dopamine receptor (Homo sapiens) (UniProt P21728); test: HTS Assay for Allosteric Agonists of the Human D1 Dopamine Receptor: Primary Screen for Agonists (AID 488981); details: Inducible HEK293 T-REx D1 cells, calcium-flux fluorescence, 180 s kinetic; series mostly up to 41.8 µM
D(1A) dopamine receptor (Homo sapiens), sequence (P21728 whole entry, looked up): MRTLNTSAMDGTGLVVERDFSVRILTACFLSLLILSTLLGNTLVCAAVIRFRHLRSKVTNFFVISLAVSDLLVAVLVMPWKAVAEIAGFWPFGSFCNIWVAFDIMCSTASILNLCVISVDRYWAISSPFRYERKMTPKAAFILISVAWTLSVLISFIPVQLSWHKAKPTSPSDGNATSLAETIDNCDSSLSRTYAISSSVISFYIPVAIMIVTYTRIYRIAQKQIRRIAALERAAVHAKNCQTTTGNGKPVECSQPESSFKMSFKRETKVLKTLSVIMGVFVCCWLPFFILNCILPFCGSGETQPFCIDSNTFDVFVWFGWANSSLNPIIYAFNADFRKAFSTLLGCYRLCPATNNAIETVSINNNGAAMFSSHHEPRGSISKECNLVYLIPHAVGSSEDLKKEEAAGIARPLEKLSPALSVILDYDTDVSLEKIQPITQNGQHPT
In short: (§1)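 Tetracycline-induced HEK293 T-REx cells force-coupled to calcium signalling were incubated overnight at 30 C and dye-loaded at room temperature. Calcium flux over 180 s after compound addition flagged agonists; a further 180 s read after EC20 dopamine flagged potentiators.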

[15] = biological target: D(1A) dopamine receptor (Homo sapiens) (UniProt P21728); test: HTS Assay for Allosteric Agonists of the Human D1 Dopamine Receptor: Primary Screen for Potentiators (AID 488982); details: HEK293 T-REx D1 inducible cells, calcium flux, kinetic fluorescence; series mostly up to 8.37 µM
In short: as §1

[16] = biological target: D(1A) dopamine receptor (Homo sapiens) (UniProt P21728); test: HTS Assay for Allosteric Agonists of the Human D1 Dopamine Receptor: Primary Screen for Antagonists (AID 488983); details: D1 receptor cell assay, antagonist mode, qHTS titration; series mostly up to 41.8 µM;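 note: calcium flux response to an EC80 dopamine challenge measured with no-wash dye; nearly all actives have a fitted effect of over 65% in size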
In short: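 Screening of inducible HEK293 T-REx D1 cells: compound first, EC80 dopamine 180 s later, each phase read kinetically for calcium over 180 s.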

[17] = Validation screen for small molecules that induce genotoxicity in human embryonic kidney (HEK293T) cells expressing luciferase-tagged ELG1 (AID 493106); details: luminescence; series mostly up to 46.1 µM
In short: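 Reporter-gene quantitative HTS in HEK293T cells carrying luciferase-tagged ELG1, whose level climbs under genotoxic stress. Compound exposure lasts 16 hr at 37 °C before luciferase detection.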

[18] = biological target: ATPase family AAA domain-containing protein 5 (Homo sapiens) (UniProt Q96QE3); test: Validation screen for small molecules that inhibit ELG1-dependent DNA repair in human embryonic kidney (HEK293T) cells expressing luciferase-tagged ELG1 (AID 493107); details: HEK293T ELG1-luciferase level, luminescence, 5-fluorouridine co-treatment, 16 h; series mostly up to 46.1 µM;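 note: cells co-treated with the DNA-damaging agent 5-fluorouridine alongside compound; inhibitors lower the ELG1-luciferase luminescence signal; nearly all actives have a fitted effect of over 70% in size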
ATPase family AAA domain-containing protein 5 (Homo sapiens), sequence (Q96QE3 whole entry, looked up, the tested form may be a part): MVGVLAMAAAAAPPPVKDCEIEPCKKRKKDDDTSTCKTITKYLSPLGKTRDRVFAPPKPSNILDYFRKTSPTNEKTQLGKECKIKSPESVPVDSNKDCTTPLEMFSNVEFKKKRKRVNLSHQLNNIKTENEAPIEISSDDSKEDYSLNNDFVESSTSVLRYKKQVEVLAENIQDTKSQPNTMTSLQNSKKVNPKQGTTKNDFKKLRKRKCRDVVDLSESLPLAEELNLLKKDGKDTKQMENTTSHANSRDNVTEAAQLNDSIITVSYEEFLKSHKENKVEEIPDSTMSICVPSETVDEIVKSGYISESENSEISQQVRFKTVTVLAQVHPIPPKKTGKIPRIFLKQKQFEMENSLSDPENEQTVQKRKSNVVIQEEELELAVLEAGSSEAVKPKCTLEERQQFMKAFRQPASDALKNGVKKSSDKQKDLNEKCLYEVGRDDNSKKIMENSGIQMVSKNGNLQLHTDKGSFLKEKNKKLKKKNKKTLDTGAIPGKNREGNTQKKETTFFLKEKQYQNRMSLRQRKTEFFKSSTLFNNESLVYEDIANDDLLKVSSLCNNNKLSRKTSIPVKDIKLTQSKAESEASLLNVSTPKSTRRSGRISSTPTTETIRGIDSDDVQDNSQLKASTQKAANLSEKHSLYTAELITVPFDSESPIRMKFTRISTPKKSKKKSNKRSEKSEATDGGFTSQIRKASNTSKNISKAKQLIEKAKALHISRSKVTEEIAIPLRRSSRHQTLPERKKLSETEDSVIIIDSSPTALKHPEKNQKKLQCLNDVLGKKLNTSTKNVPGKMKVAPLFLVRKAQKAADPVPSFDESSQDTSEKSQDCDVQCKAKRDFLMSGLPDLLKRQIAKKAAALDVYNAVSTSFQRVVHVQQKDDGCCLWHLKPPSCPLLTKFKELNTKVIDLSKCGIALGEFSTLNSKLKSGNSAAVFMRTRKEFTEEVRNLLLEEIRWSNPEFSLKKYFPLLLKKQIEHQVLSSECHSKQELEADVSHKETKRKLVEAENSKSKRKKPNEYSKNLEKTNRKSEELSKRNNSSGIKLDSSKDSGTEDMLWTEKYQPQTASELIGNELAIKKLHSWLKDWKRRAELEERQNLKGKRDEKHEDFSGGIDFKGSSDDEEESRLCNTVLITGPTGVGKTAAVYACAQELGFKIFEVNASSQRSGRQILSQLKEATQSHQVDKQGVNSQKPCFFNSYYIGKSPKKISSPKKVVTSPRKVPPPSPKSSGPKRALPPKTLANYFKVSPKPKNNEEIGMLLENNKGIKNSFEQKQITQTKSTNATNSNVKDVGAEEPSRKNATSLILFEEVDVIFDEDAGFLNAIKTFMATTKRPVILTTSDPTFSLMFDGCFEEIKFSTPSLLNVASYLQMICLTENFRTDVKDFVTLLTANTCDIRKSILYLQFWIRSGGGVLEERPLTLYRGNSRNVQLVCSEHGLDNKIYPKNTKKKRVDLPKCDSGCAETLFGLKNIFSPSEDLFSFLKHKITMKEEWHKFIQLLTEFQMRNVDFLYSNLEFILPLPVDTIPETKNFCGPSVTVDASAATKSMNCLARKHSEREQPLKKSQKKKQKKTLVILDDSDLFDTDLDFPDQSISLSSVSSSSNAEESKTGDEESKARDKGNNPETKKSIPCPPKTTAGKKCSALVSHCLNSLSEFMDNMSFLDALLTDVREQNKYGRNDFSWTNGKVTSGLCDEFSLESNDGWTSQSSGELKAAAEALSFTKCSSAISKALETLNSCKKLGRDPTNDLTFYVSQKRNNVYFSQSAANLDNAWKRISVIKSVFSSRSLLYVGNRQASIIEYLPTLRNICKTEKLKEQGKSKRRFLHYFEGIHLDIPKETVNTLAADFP
In short: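 Quantitative HTS in HEK293T cells carrying luciferase-tagged ELG1, stimulated with 5-fluorouridine alongside compound for 16 hr. Loss of luciferase signal marks inhibition of ELG1 response.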

[19] = Nrf2 qHTS screen for inhibitors: Validation (AID 493153; active = well fitted inhibition curve with a large enough effect in the main read-out, with a control signal flat, not every such curve was filed as active); details: A549 ARE-Fluc reporter, 18-24 h; viability change: measured here: cytotoxicity max response; luciferase luminescence, at 46.1 µM (top of the series)
In short: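 Dose-response validation uses reporter A549 cells with firefly luciferase under an antioxidant response element. Compounds stay on cells 18-24 h at 37°C, and luminescence indicates Nrf2-driven transcription.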

[20] = qHTS for Inhibitors of Cell Surface uPA Generation: Validation Assay (AID 493164); details: mouse cells, plasminogen activation; series mostly up to 38.3 µM;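 note: RAW 264.7 macrophage cells exposed to compound for 18 h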
In short: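 RAW 264.7, 4000 cells/well, o/n plating; cpd 7-pt 1:5 dilution 2.45 nM–38.3 uM final; 18 h, 37 C/5% CO2; ATP-Lite, 5 s luminescence exposure.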

Measured: viability change

COc1ccc2c(c1OC)C(=O)OC2[C@H]1c2c(cc3c(c2OC)OCO3)CCN1C (some centres not stated)
inactive: [1]

N=c1ccn2c(n1)O[C@H]1[C@@H](O)[C@@H](CO)O[C@H]12
inactive: [2] | [3] | [4] | [5] | [6] | [7]

OCC(O)C(O)C(O)CO (configuration not stated)
inactive: [1]

Nc1nc2c(c(=O)[nH]1)N(C=O)[C@H](CNc1ccc(C(=O)N[C@@H](CCC(=O)O)C(=O)O)cc1)CN2
inactive: [1]

CCC(C(=O)O)C1CCC(C)C(C(C)C(O)C(C)C(=O)C(CC)C2OC3(C=CC(O)[C@@]4(CC[C@](C)(C5CC[C@@](O)(CC)C(C)O5)O4)O3)C(C)CC2C)O1 (some centres not stated)
inactive: [1]

O=c1[nH]c(=O)n([C@H]2C[C@@H](O)[C@@H](CO)O2)cc1C=CBr
1.21%: [19]
inactive: [8] | [9] | [10] | [11] | [4] | [12] | [13] | [14] | [15] | [16] | [17] | [18] | [19] | [20]

COc1ccc([C@@H]2CNC(=O)C2)cc1OC1CCCC1
inactive: [1]

CN[C@H](CC(C)C)C(=O)N[C@H]1C(=O)N[C@@H](CC(N)=O)C(=O)N[C@@H]2C(=O)N[C@H]3C(=O)N[C@H](C(=O)N[C@H](C(=O)O)c4cc(O)cc(O)c4-c4cc3ccc4O)[C@H](O)c3ccc(c(Cl)c3)Oc3cc2cc(c3O[C@@H]2O[C@H](CO)[C@@H](O)[C@H](O)[C@@H]2O[C@H]2C[C@](C)(N)[C@H](O)[C@H](C)O2)Oc2ccc(cc2Cl)[C@H]1O
inactive: [9] | [10] | [4] | [13] | [14] | [15] | [16] | [17] | [18] | [19] | [20]
-4.03%: [19]

CCCCCCCCCCCC(CC1OC(=O)C1CCCCCC)OC(=O)C(CC(C)C)NC=O (configuration not stated)
inactive: [1]

COc1ccc2cc([S+]([O-])Cc3ncc(C)c(OC)c3C)nc2c1
inactive: [9] | [10] | [11] | [12] | [13] | [14] | [15] | [16] | [17] | [18] | [19] | [20]
-3.22%: [19]
